# Assay results taken from article PMC11006913.
# Changes are numbered by the printed parent chain.
# What was measured:
# Experiment in all cases: PBM; 200 nM protein, PBS
# Details in all cases: dsDNA, one strand shown
# NKX2-4 [1] = target: T1, NKX2-4 (Homo sapiens, UniProt Q9H2Z4 175-261, P217L)
# T1 sequence: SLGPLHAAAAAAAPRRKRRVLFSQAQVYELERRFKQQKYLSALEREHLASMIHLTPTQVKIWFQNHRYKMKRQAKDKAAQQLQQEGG
# NKX2-4 [2] = target: T2, NKX2-4 (Homo sapiens, UniProt Q9H2Z4 175-261, T231S)
# T2 sequence: T1 sequence with L43P, T57S
# NKX2-4 [3] = target: T3, NKX2-4 (Homo sapiens, UniProt Q9H2Z4 175-261)
# T3 sequence: T1 sequence with L43P
# NKX2-4 [4] = target: T4, NKX2-4 (Homo sapiens, UniProt Q9H2Z4 175-261, R246Q)
# T4 sequence: T1 sequence with L43P, R72Q
# NKX3-2 [5] = target: NKX3-2 (Homo sapiens, UniProt P78367 192-278, P234S)
# Chain of NKX3-2 (Homo sapiens, UniProt P78367 192-278, P234S) (P78367 192-278 P234S): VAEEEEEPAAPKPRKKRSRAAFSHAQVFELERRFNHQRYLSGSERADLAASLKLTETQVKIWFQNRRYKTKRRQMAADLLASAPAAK
# NKX3-2 [6] = target: NKX3-2 (Homo sapiens, UniProt P78367 192-278)
# Chain of NKX3-2 (Homo sapiens, UniProt P78367 192-278) (P78367 192-278): as the sequence (P78367 192-278 P234S) above, with S43P counted along it
# VAX1 [7] = target: VAX1 (Homo sapiens, UniProt Q5SQQ9 86-172)
# Chain of VAX1 (Homo sapiens, UniProt Q5SQQ9 86-172) (Q5SQQ9 86-172): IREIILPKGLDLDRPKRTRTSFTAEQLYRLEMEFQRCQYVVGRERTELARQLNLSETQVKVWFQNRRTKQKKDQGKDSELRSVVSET
# VAX1 [8] = target: VAX1 (Homo sapiens, UniProt Q5SQQ9 86-172, T142I)
# Chain of VAX1 (Homo sapiens, UniProt Q5SQQ9 86-172, T142I) (Q5SQQ9 86-172 T142I): as the sequence (Q5SQQ9 86-172) above, with T57I counted along it
# VAX1 [9] = target: VAX1 (Homo sapiens, UniProt Q5SQQ9 86-172, K157R)
# Chain of VAX1 (Homo sapiens, UniProt Q5SQQ9 86-172, K157R) (Q5SQQ9 86-172 K157R): as the sequence (Q5SQQ9 86-172) above, with K72R counted along it
# NKX2-6 [10] = target: T5, NKX2-6 (Homo sapiens, UniProt A6NCS4 118-204, R150C)
# T5 sequence: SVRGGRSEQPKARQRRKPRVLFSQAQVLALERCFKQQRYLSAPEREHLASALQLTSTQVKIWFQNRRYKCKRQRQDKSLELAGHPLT
# NKX2-6 [11] = target: T6, NKX2-6 (Homo sapiens, UniProt A6NCS4 118-204)
# T6 sequence: T5 sequence with C33R
# NKX2-6 [12] = target: T7, NKX2-6 (Homo sapiens, UniProt A6NCS4 118-204, F151L)
# T7 sequence: T5 sequence with C33R, F34L
# ALX1 = ALX1 (Homo sapiens, UniProt Q15699 118-204)
# Chain of ALX1 (Q15699 118-204): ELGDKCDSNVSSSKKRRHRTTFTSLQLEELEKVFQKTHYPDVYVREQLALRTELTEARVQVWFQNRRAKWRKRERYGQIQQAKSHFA
sequence,measurement,setting,value
CCCGCAGG,binding signal,NKX2-4 [1],"8.95 upbm affinity estimate (log intensity, higher = more binding, comparable within an allelic series)"
same,binding signal,NKX2-4 [2],"8.81 upbm affinity estimate (log intensity, higher = more binding, comparable within an allelic series)"
same,binding signal,NKX2-4 [3],"9.01 upbm affinity estimate (log intensity, higher = more binding, comparable within an allelic series)"
same,binding signal,NKX2-4 [4],"8.96 upbm affinity estimate (log intensity, higher = more binding, comparable within an allelic series)"
ACCACTCA,binding signal,NKX2-4 [1],"12.4 upbm affinity estimate (log intensity, higher = more binding, comparable within an allelic series)"
same,binding signal,NKX2-4 [2],"12.8 upbm affinity estimate (log intensity, higher = more binding, comparable within an allelic series)"
same,binding signal,NKX2-4 [3],"12.3 upbm affinity estimate (log intensity, higher = more binding, comparable within an allelic series)"
same,binding signal,NKX2-4 [4],"12.8 upbm affinity estimate (log intensity, higher = more binding, comparable within an allelic series)"
same,binding signal,NKX3-2 [5],"12.5 upbm affinity estimate (log intensity, higher = more binding, comparable within an allelic series)"
same,binding signal,NKX3-2 [6],"12.6 upbm affinity estimate (log intensity, higher = more binding, comparable within an allelic series)"
ATACTTCA,binding signal,NKX2-4 [1],"12.4 upbm affinity estimate (log intensity, higher = more binding, comparable within an allelic series)"
same,binding signal,NKX2-4 [2],"12.8 upbm affinity estimate (log intensity, higher = more binding, comparable within an allelic series)"
same,binding signal,NKX2-4 [3],"12.3 upbm affinity estimate (log intensity, higher = more binding, comparable within an allelic series)"
same,binding signal,NKX2-4 [4],"12.8 upbm affinity estimate (log intensity, higher = more binding, comparable within an allelic series)"
CCGCGGTA,binding signal,NKX2-4 [1],"9.81 upbm affinity estimate (log intensity, higher = more binding, comparable within an allelic series)"
same,binding signal,NKX2-4 [2],"9.73 upbm affinity estimate (log intensity, higher = more binding, comparable within an allelic series)"
same,binding signal,NKX2-4 [3],"9.75 upbm affinity estimate (log intensity, higher = more binding, comparable within an allelic series)"
same,binding signal,NKX2-4 [4],"9.9 upbm affinity estimate (log intensity, higher = more binding, comparable within an allelic series)"
CCCGGCAG,binding signal,NKX2-4 [1],"9.62 upbm affinity estimate (log intensity, higher = more binding, comparable within an allelic series)"
same,binding signal,NKX2-4 [2],"9.52 upbm affinity estimate (log intensity, higher = more binding, comparable within an allelic series)"
same,binding signal,NKX2-4 [3],"9.63 upbm affinity estimate (log intensity, higher = more binding, comparable within an allelic series)"
same,binding signal,NKX2-4 [4],"9.61 upbm affinity estimate (log intensity, higher = more binding, comparable within an allelic series)"
same,binding signal,VAX1 [7],"7.23 upbm affinity estimate (log intensity, higher = more binding, comparable within an allelic series)"
same,binding signal,VAX1 [8],"7.18 upbm affinity estimate (log intensity, higher = more binding, comparable within an allelic series)"
same,binding signal,VAX1 [9],"7.28 upbm affinity estimate (log intensity, higher = more binding, comparable within an allelic series)"
CGTTGTCC,binding signal,NKX2-4 [1],"9.74 upbm affinity estimate (log intensity, higher = more binding, comparable within an allelic series)"
same,binding signal,NKX2-4 [2],"9.8 upbm affinity estimate (log intensity, higher = more binding, comparable within an allelic series)"
same,binding signal,NKX2-4 [3],"9.79 upbm affinity estimate (log intensity, higher = more binding, comparable within an allelic series)"
same,binding signal,NKX2-4 [4],"9.81 upbm affinity estimate (log intensity, higher = more binding, comparable within an allelic series)"
ATCGTGCC,binding signal,NKX2-4 [1],"9.86 upbm affinity estimate (log intensity, higher = more binding, comparable within an allelic series)"
same,binding signal,NKX2-4 [2],"9.92 upbm affinity estimate (log intensity, higher = more binding, comparable within an allelic series)"
same,binding signal,NKX2-4 [3],"9.97 upbm affinity estimate (log intensity, higher = more binding, comparable within an allelic series)"
same,binding signal,NKX2-4 [4],"9.95 upbm affinity estimate (log intensity, higher = more binding, comparable within an allelic series)"
CCTGGAGC,binding signal,NKX2-4 [1],"9.98 upbm affinity estimate (log intensity, higher = more binding, comparable within an allelic series)"
same,binding signal,NKX2-4 [2],"9.95 upbm affinity estimate (log intensity, higher = more binding, comparable within an allelic series)"
same,binding signal,NKX2-4 [3],"9.96 upbm affinity estimate (log intensity, higher = more binding, comparable within an allelic series)"
same,binding signal,NKX2-4 [4],"9.94 upbm affinity estimate (log intensity, higher = more binding, comparable within an allelic series)"
AAGTGGAA,binding signal,NKX2-4 [1],"12.4 upbm affinity estimate (log intensity, higher = more binding, comparable within an allelic series)"
same,binding signal,NKX2-6 [10],"11.6 upbm affinity estimate (log intensity, higher = more binding, comparable within an allelic series)"
same,binding signal,NKX2-6 [11],"13.3 upbm affinity estimate (log intensity, higher = more binding, comparable within an allelic series)"
same,binding signal,NKX2-4 [4],"12.9 upbm affinity estimate (log intensity, higher = more binding, comparable within an allelic series)"
same,binding signal,NKX2-6 [12],"10.6 upbm affinity estimate (log intensity, higher = more binding, comparable within an allelic series)"
CACTCTTA,binding signal,NKX2-4 [1],"12.3 upbm affinity estimate (log intensity, higher = more binding, comparable within an allelic series)"
same,binding signal,NKX2-4 [2],"12.7 upbm affinity estimate (log intensity, higher = more binding, comparable within an allelic series)"
same,binding signal,NKX2-4 [3],"12.3 upbm affinity estimate (log intensity, higher = more binding, comparable within an allelic series)"
same,binding signal,NKX2-4 [4],"12.8 upbm affinity estimate (log intensity, higher = more binding, comparable within an allelic series)"
same,binding signal,NKX3-2 [5],"12.5 upbm affinity estimate (log intensity, higher = more binding, comparable within an allelic series)"
same,binding signal,NKX3-2 [6],"12.6 upbm affinity estimate (log intensity, higher = more binding, comparable within an allelic series)"
ACTATAAG,binding signal,NKX2-4 [1],"11.5 upbm affinity estimate (log intensity, higher = more binding, comparable within an allelic series)"
same,binding signal,NKX2-4 [3],"11.4 upbm affinity estimate (log intensity, higher = more binding, comparable within an allelic series)"
same,binding signal,NKX2-4 [4],"11.8 upbm affinity estimate (log intensity, higher = more binding, comparable within an allelic series)"
GGTACTCA,binding signal,NKX2-4 [1],"12.5 upbm affinity estimate (log intensity, higher = more binding, comparable within an allelic series)"
same,binding signal,NKX2-4 [2],"12.9 upbm affinity estimate (log intensity, higher = more binding, comparable within an allelic series)"
same,binding signal,NKX2-4 [3],"12.4 upbm affinity estimate (log intensity, higher = more binding, comparable within an allelic series)"
same,binding signal,NKX2-4 [4],"12.9 upbm affinity estimate (log intensity, higher = more binding, comparable within an allelic series)"
same,binding signal,NKX3-2 [5],"12.5 upbm affinity estimate (log intensity, higher = more binding, comparable within an allelic series)"
same,binding signal,NKX3-2 [6],"12.6 upbm affinity estimate (log intensity, higher = more binding, comparable within an allelic series)"
GCACGGGC,binding signal,NKX2-4 [1],"9.59 upbm affinity estimate (log intensity, higher = more binding, comparable within an allelic series)"
same,binding signal,NKX2-4 [2],"9.54 upbm affinity estimate (log intensity, higher = more binding, comparable within an allelic series)"
same,binding signal,NKX2-4 [3],"9.58 upbm affinity estimate (log intensity, higher = more binding, comparable within an allelic series)"
same,binding signal,NKX2-4 [4],"9.56 upbm affinity estimate (log intensity, higher = more binding, comparable within an allelic series)"
ATGAGTGG,binding signal,NKX2-4 [1],"12.4 upbm affinity estimate (log intensity, higher = more binding, comparable within an allelic series)"
same,binding signal,NKX2-4 [2],"12.8 upbm affinity estimate (log intensity, higher = more binding, comparable within an allelic series)"
same,binding signal,NKX2-4 [3],"12.3 upbm affinity estimate (log intensity, higher = more binding, comparable within an allelic series)"
same,binding signal,NKX2-4 [4],"12.8 upbm affinity estimate (log intensity, higher = more binding, comparable within an allelic series)"
ACTCTTAA,binding signal,NKX2-4 [1],"12.4 upbm affinity estimate (log intensity, higher = more binding, comparable within an allelic series)"
same,binding signal,ALX1,"8.51 upbm affinity estimate (log intensity, higher = more binding, comparable within an allelic series)"
